The values below come from PubChem BioAssay (NCI).

Experiment in all cases: NCI-60 one-dose screen, 48 h (100 = growth as untreated, 0 = no growth, -100 = all killed)
Common to all, as to conditions: 10 µM unless noted

The subject of assay [1] is NCI-H23 lung.
The subject of assay [2] is NCI-H226 lung.
For assay [3], the system named is NCI-H322M lung.
Assay [4] relates to HOP-62 NSCLC.
The test system of assay [5] is NCI-H460 lung.
For assay [6], the system named is HOP-92 NSCLC.
Assay [7] relates to NCI-H522 lung.
Assay [8] has as its system 786-0 renal.
Assay [9] relates to COLO 205 colon.
The subject of assay [10] is DU-145 prostate.
In assay [11] the test system is K-562 leukemia.
The subject of assay [12] is MALME-3M melanoma.
Assay [13] relates to MDA-MB-231 breast.
In assay [14] the test system is RXF 393 renal.
For assay [15], the system named is SF-268 CNS.
Assay [16] has as its system SF-295 CNS.
Assay [17] concerns SF-539 CNS.
For assay [18], the system named is UACC-257 melanoma.
Assay [19] relates to M14 melanoma.
For assay [20], the system named is A549/ATCC NSCLC.

Each structure is given as a SMILES string. Compounds without any hit were thinned out: in the full panel of roughly 83,000, 20% have a hit.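 Percent growth is the endpoint: 0 to 100 indicates growth inhibition (40 means 60% inhibition), 0 means no net growth, and negative values indicate cell death.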 Values without a mark were called inactive. Active and inactive are the calls of the source. Rule for the calls: active = growth percent below 10; inactive = the rest.

In the case of `Cn1cc(C(=O)c2nc(-c3cn(C)c4ccc(F)cc34)no2)c2cc(F)ccc21`, the growth in assay [1] is 92.5%; in assay [2], 89.1%; in assay [3], 84%; in [4] it was 92.2%; in assay [5], 90.7%; in [6], 83.6%. Further, the growth was 79.3% in assay [7]; 107% in assay [8]; 103% in assay [9]; 110% in assay [10]; 96.2% in assay [11]; 96.4% in assay [12]. Moreover, the growth in assay [13] is 96.7%; in assay [14], 116%; in assay [15], 99.6%; in [16], 100%; in assay [17] it was 107%; in [18], 94.9%. Also, in assay [19], the growth was 100%.

As for `COc1ccc(NC2=C(Br)C(=O)C(C)=C(C)C2=O)cc1`, the growth in assay [1] is 79.7%; in [2] it was 75.5%; in assay [4] it was 84.2%; in [5], 99.9%; in [6] it was -73.6% (active); in [7], 87.6%. Moreover, the growth in [8] is 103%; in [10], 106%; in assay [11], -2.92% (active); in assay [12], 94.4%; in assay [13], -55.4% (active); in assay [14], 102%. The growth in assay [15] is 98%; in assay [16] it was 98.9%; in assay [17], 90.6%; in [18], 72.8%; in assay [19] it was 97%.

For `Cc1ccc(-c2nc3c(c(-c4ccccc4)nn3-c3ccccc3)c(-c3ccc(O)cc3)c2C#N)cc1`, the growth in assay [1] is 67.5%; in assay [2], 80%; in assay [4] it was 40%; in assay [5], 27.4%; in assay [6], 74.5%; in assay [7], 69.4%. Moreover, the growth was 52.3% in assay [20]; 18.6% in assay [8]; 70.4% in assay [9]; 60.5% in assay [10]; 22.3% in assay [11]; 75.1% in assay [12]. For the same compound, the growth in assay [13] is 45.9%; in assay [14], -10.4% (active); in [15], 60.2%; in assay [16], -20.9% (active); in assay [17], 15.2%; in assay [18], 93.9%. In assay [19], the growth was 60.3%.

Take `O=C(Nc1ccc(Br)cc1F)c1cc(Br)ccc1O`: the growth in assay [1] is 0.13% (active); in [2] it was -1.23% (active); in assay [4], 13%; in [5], 3.37% (active); in [6] it was -14.6% (active); in assay [7], -7.77% (active). The growth was 8.21% (active) in assay [20]; 7.72% (active) in [8]; 85.6% in assay [9]; 20.9% in assay [10]; 10.3% in assay [11]; -26.4% (active) in assay [12]. Moreover, the growth in [13] is -38.1% (active); in assay [14] it was -8.01% (active); in [15], 14.5%; in assay [16], -59.7% (active); in [17] it was 9.41% (active); in [18], -17.2% (active). The growth in assay [19] was 8.04% (active).

`CCOC(=O)c1cn2ncnc(Oc3ccc(NC(=O)NCCN(CC)CC)c(Cl)c3)c2c1C`: the growth was 76.6% in assay [1]; 91.5% in [2]; 84.2% in assay [4]; 104% in [5]; 41.5% in [6]; 72.9% in [7]. The growth in assay [20] was 91.5%; in assay [8] it was 72%; in assay [9], 57.2%; in [10] it was 90.5%; in assay [11], -9.77% (active); in assay [12], 22.3%. For the same compound, the growth is 59.8% in assay [13]; 41% in assay [14]; 65% in [15]; 92% in assay [16]; 50.7% in [17]; -41.7% (active) in assay [18]. The growth in assay [19] is -64.4% (active).

`CC(C)(C)NC(=O)C(OC(=O)c1cccc(Cl)c1)c1ccc(Cl)cc1` (stereo not given): the growth in [1] is 101%; in [2], 94.9%; in assay [4] it was 80.9%; in assay [5] it was 106%; in assay [6] it was 93.8%; in assay [7] it was 71.1%. The growth in [20] was 90.9%; in [8], 99.2%; in [9] it was 103%; in [10], 103%; in [11], 92.5%; in assay [12], 103%. Besides, the growth was 112% in assay [13]; 111% in assay [14]; 100% in assay [15]; 98.1% in [16]; 95.1% in [17]; 97.1% in assay [18]. Besides, the growth in assay [19] is 94.1%.

With `O=C(N/N=C/[C@H](O)[C@H](O)[C@H](O)CO)c1ccc(NC(=O)c2cccnc2)cc1`, the growth in assay [1] is 101%; in assay [2], 105%; in assay [4], 97.5%; in [5] it was 104%; in assay [6] it was 103%; in assay [7], 92.7%. The growth in assay [20] was 99.8%; in assay [8], 105%; in [9] it was 112%; in assay [10], 111%; in assay [11], 105%; in assay [12], 108%. The growth was 94.5% in assay [13]; 107% in assay [14]; 98.6% in assay [15]; 101% in assay [16]; 98.5% in [17]; 99.8% in [18]. Further, the growth in [19] was 102%.

Consider `c1ccc2cc(C[n+]3ccn(CCCCCCCCCCCCn4cc[n+](Cc5ccc6ccccc6c5)c4)c3)ccc2c1`, for which the growth was -80.3% (active) in assay [1]; -42.1% (active) in assay [2]; -58% (active) in assay [4]; -69.9% (active) in [5]; -68.2% (active) in [6]; -74.2% (active) in assay [7]. Also, the growth in assay [20] was -74.2% (active); in assay [8], 1.28% (active); in [9] it was -67.5% (active); in assay [10], -46.5% (active); in assay [11] it was -59% (active); in [12], -76.7% (active). Moreover, the growth in [13] was -74% (active); in assay [14], -52.2% (active); in assay [15] it was -79.5% (active); in assay [16] it was -40.3% (active); in assay [17], -78.6% (active); in assay [18], -67.5% (active). Further, the growth in [19] is -44.9% (active).
